High-throughput results (PubChem BioAssay)
The list is not random: actives were taken first. Their share in the collection is about 2.2%.
Abeta yeast res = qHTS for compounds that reverse cellular toxicity of Amyloid beta (A-beta) peptide in yeast: Primary Screen; yeast expressing A-beta42, growth rescue, OD600, 48 h; response scale: 0% DMSO, 100% iron-clioquinol control; Potency, µM (titrated, usually from 46.1 µM), actives largely listed as activators; 0.063% of 410,000 active; note: nearly all actives have a fitted effect of over 55% in size
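Growth rescue measured by 600 nm absorbance after 48 h yeast culture at 30 C with compound. Values normalized between DMSO and an equimolar ferric chloride plus clioquinol control.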
Mito fusion act = qHTS Assay for Small Molecule Inhibitors of Mitochondrial Division or Activators of Mitochondrial Fusion; 0.23% of 320,000 active; Potency, µM (doses to about 46.1 µM), for inactives: at the top dose growth rescue (activation), usual class: activators; AID 485298, 2010; S. cerevisiae fusion-defective mutant growth rescue, CellTiterGlo 48 h; note: % of control where 0% means no effect; nearly all actives have a fitted effect of over 45% in size
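Growth-rescue viability read-out: after 48 h at the non-permissive 37C in glycerol/ethanol YPEG, yeast mitochondrial fusion mutants are measured by CellTiterGlo luminescence; compounds (23 nl pinned per well) restoring growth score as division inhibitors or fusion activators.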
FUS yeast rescue = qHTS for Suppressors of FUS Proteinopathy: Primary screen using FUS-linked yeast assay; 0.24% of 390,000 active; S. cerevisiae FUS-expressing, growth rescue, OD600, 24 h; AID 1347120, 2019; Potency, µM (top dose mostly 76.6 µM), usual class: activators;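 note: plate controls were DMSO vehicle for no effect and reference control for full effect; nearly all actives have a fitted effect of over 55% in size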
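Absorbance at 600 nm, taken 24hr after compound addition, measured rescue of FUS-yeast growth at 30C. Induction used 2% galactose with seeding at OD 0.005. Controls: CP55940 from 92uM final, DMSO only.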
TDP-43 yeast inh = qHTS of TDP-43 Inhibitors; 1.8% of 410,000 active; TDP-43 expressing yeast growth rescue, BacTiter-Glo, 24 h; Potency, µM (titrated, usually from 46.1 µM), for the others: at the top dose growth rescue (activation), most hits filed as activators; AID 652104, 2013; note: % of control where 0% means no effect; nearly all actives have a fitted effect of over 50% in size
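Luminescence from BacTiter-Glo reports growth of TDP-43-expressing yeast after 24 hr at 30 deg C with compound. Cells were raffinose-pregrown to mid-log, then seeded in galactose medium at OD600=0.02.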
aSyn rescue = qHTS of alpha-syn Inhibitors; Yeast expressing alpha-synuclein, growth rescue, BacTiter-Glo, 24 h; Potency, µM (titrated, usually from 46.1 µM), for the others: top-dose growth rescue (activation), actives largely listed as activators; 0.14% of 370,000 active; AID 652106, 2013; note: % of control where 0% means no effect; nearly all actives have a fitted effect of over 65% in size
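Rescue of yeast growth: cells expressing toxic alpha-synuclein, induced in galactose at OD600 0.02, incubated with compound 24 h at 30 C. ATP luminescence quantified growth; inhibitors of toxicity appear as activators.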
* marks the source's active call; other numbers are inactive results; [ ] = remark or other dose. Calls come from the whole dose curve; as a rule, active = well fitted curve in the direction sought with a large enough effect; inconclusive = small, poorly fitted or top-dose-only effect, or another doubt; inactive = no such curve, though single readings can be large; an effect the other way counts as inactive or inconclusive. Potency is the fitted concentration of half-maximal effect.

For N#Cc1ccc(/C=C2\C=Cc3ccccc32)cc1 the results were aSyn rescue -9%.
Screening O=C1C=C(c2ccc(C(=O)O)cc2)C[C@@H](c2ccc(F)cc2)C1 returned Abeta yeast res inactive, FUS yeast rescue inactive, TDP-43 yeast inh 9% and aSyn rescue 23%.
For Cc1cc(N/N=C/c2ccc([N+](=O)[O-])o2)nc2ccccc12 the results were Abeta yeast res inactive, Mito fusion act 3%, FUS yeast rescue inactive, TDP-43 yeast inh 13µM* and aSyn rescue 0%.
Screening COc1ccccc1-c1cc2ccccc2[nH]1 returned Abeta yeast res inactive, Mito fusion act 6%, FUS yeast rescue inactive, TDP-43 yeast inh 16µM* and aSyn rescue -16%.
For Cc1ccc(Cn2c(N3CCN(C)CC3)nc3c2c(=O)[nH]c(=O)n3C)cc1 the results were Abeta yeast res inactive, Mito fusion act 1%, FUS yeast rescue inactive, TDP-43 yeast inh 1% and aSyn rescue 3%.
For CC(C)c1ccc(C(O)P(=O)(OC2CCCCC2)OC2CCCCC2)cc1 (stereo not given) the results were Abeta yeast res inactive, Mito fusion act 13µM*, FUS yeast rescue inactive, TDP-43 yeast inh -59% and aSyn rescue -66%.
O=C1C=C(c2ccc(-c3ccccc3)cc2)C[C@@H](c2ccc(F)cc2)C1 was read as Abeta yeast res inactive, Mito fusion act 18%, FUS yeast rescue inactive, TDP-43 yeast inh 0% and aSyn rescue 1%.
`Cc1ccc(Nc2ncnc(Cl)c2N)cc1` gave Abeta yeast res inactive, FUS yeast rescue inactive, TDP-43 yeast inh 35µM* and aSyn rescue 3%.
Screening COc1ccc(-c2nnc(SCc3c(F)cccc3F)n2N)cc1 returned FUS yeast rescue inactive.
Screening Cc1ccc(C)c(C(=O)COC(=O)c2n[nH]c3ccccc23)c1 returned Abeta yeast res inactive, FUS yeast rescue inactive, TDP-43 yeast inh 20µM* and aSyn rescue inconclusive.
O=C(NCCc1ccc(Cl)cc1)C1(c2ccccc2)CC1 was read as Abeta yeast res inactive, Mito fusion act -2%, FUS yeast rescue inactive, TDP-43 yeast inh 14µM* and aSyn rescue 16%.
COc1cc(C(=O)Oc2c(Sc3ccc(C)cc3)c(C)nn2-c2ccccc2)cc(OC)c1OC was read as Abeta yeast res inactive, FUS yeast rescue inactive and TDP-43 yeast inh 22µM*.
O=C(O)CC1(CC(=O)Nc2ccc(Br)cc2)CCCCC1 was read as Abeta yeast res inactive, Mito fusion act -3%, FUS yeast rescue inactive, TDP-43 yeast inh 11µM* and aSyn rescue -41%.
`CCc1cc(SC#N)cc(C)c1N` gave Abeta yeast res inactive, Mito fusion act 4%, FUS yeast rescue inactive, TDP-43 yeast inh 18µM* and aSyn rescue -2%.
For COc1cc(Cl)nn(-c2ccccc2)c1=O the results were Abeta yeast res inactive, Mito fusion act 7%, TDP-43 yeast inh 3% and aSyn rescue -1%.
Screening Cc1oc2ccc(O)c(CN3CCCC3)c2c1C(=O)Nc1ccc(C(C)C)cc1 returned Abeta yeast res inactive, FUS yeast rescue inactive and TDP-43 yeast inh 9%.
Screening COc1cc(-c2cc3nc(NCCOc4ccccc4)ccn3n2)cc(OC)c1OC returned Abeta yeast res inactive, FUS yeast rescue inconclusive, TDP-43 yeast inh 32µM* and aSyn rescue -1%.
O=C1CCC(c2ccccc2)=NN1 was read as Abeta yeast res inactive, Mito fusion act 6%, FUS yeast rescue inactive, TDP-43 yeast inh -4%[9.22 µM] and aSyn rescue 0%.
For COc1cc(NC(=O)C2CC(c3c(F)cccc3Cl)=NO2)c(OC)cc1Cl (stereo not given) the results were Abeta yeast res inactive, Mito fusion act -20%, FUS yeast rescue inactive, TDP-43 yeast inh -10% and aSyn rescue 12%.
For CCOCCCNc1ncnc2c1cnn2-c1ccc(C)c(C)c1 the results were Abeta yeast res inactive, FUS yeast rescue inactive and TDP-43 yeast inh 11µM*.
CCN1CCn2c3c(c4cccc(C)c42)CCCC31 (stereo not given) was read as Abeta yeast res inactive, Mito fusion act -2%, FUS yeast rescue inactive, TDP-43 yeast inh 2% and aSyn rescue 7%.
Screening CCc1cccc(CC)c1NC(=S)Nc1ccccc1 returned Abeta yeast res 14µM*, Mito fusion act -8%, FUS yeast rescue inactive, TDP-43 yeast inh -25%[0.397 µM] and aSyn rescue -3%.
O=C1C=C(c2cccc(Br)c2)C[C@@H](c2ccc3c(c2)OCO3)C1 was read as Abeta yeast res inactive, Mito fusion act inconclusive, FUS yeast rescue inactive, TDP-43 yeast inh 11µM* and aSyn rescue 13%.
For O=C(/C=N/O)Nc1ccc2sc3ccccc3c2c1 the results were Abeta yeast res inactive, Mito fusion act 15%, FUS yeast rescue inactive, TDP-43 yeast inh 7.9µM* and aSyn rescue 0%.
`COc1ccc(N2CCN(C(=O)c3ccc4c(c3)CCN4S(=O)(=O)c3ccccc3)CC2)cc1` gave Abeta yeast res inactive, Mito fusion act 23%, FUS yeast rescue inconclusive, TDP-43 yeast inh inconclusive and aSyn rescue 8%.
Screening Cc1ccc(NC(=O)c2sccc2-n2cccc2)c(C)c1 returned Abeta yeast res inactive, Mito fusion act 27%, FUS yeast rescue inactive, TDP-43 yeast inh 22µM* and aSyn rescue 7%.
For Cc1cc(/C=C2\C=Cc3ccccc32)ccc1N(C)C the results were aSyn rescue -14%.
`Brc1ccccc1Cn1nnc(-c2ccc(N3CCOCC3)cc2)n1` gave FUS yeast rescue inactive.
For CCOc1ccc(Oc2c(Cl)cnn(Cc3cccc4ccccc34)c2=O)cc1 the results were FUS yeast rescue inactive.
`CCCC(C(=O)NC1=NCCS1)c1ccccc1` (stereo not given) gave Abeta yeast res inactive, Mito fusion act 17%, FUS yeast rescue inactive, TDP-43 yeast inh -14% and aSyn rescue -7%.
